FMDV antiviral: antivirals against foot and mouth disease virus | FMDV antiviral cell-based qHTS | actives 1.2% (n = 410,000) | Potency, µM (series often up to 57.9 µM), for the others: at the highest dose activity change, negative = inhibition, actives largely listed as inhibitors; calls by dose curve; tested in HEK293T cells; also: read-out not given here; potency is read from the fitted curve at half-maximal effect; nearly all actives have a fitted effect of over 45% in size
Lassa entry inh: blocks Lassa virus binding to or entry into cells; actives 1.2% (n = 300,000); Potency, µM (doses to about 37.9 µM), for the others: at the top dose activity change, negative = inhibition, most hits filed as inhibitors; Lassa virus pseudotype entry inhibition, cell reporter; AID 540256; calls by dose curve; tested in HEK293 cells; also: potency is read from the fitted curve at half-maximal effect; nearly all actives have a fitted effect of over 50% in size
HCMV antiviral: human cytomegalovirus inhibition. actives 4.5% (n = 410,000). activity change, negative = inhibition, % at 57.5 µM. HFF cells, HCMV-luciferase reporter, 72 h; active compounds read low; in the data active = activity change below about -60%; inconclusive = no clear call, values can overlap the other calls; inactive = above about -39%
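Two-dose cell screen: HFF monolayers treated with compounds and infected with luciferase-expressing HCMV at 1 PFU/cell, 72 h at 37C, then lysed for luciferase measurement.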
Giardia FBPA inh: Giardia lamblia aldolase inhibition. AID 2451. A8B2U2. purified Giardia FBPA. actives 0.71% (n = 290,000). Potency, µM (top dose mostly 59.6 µM), for the others: top-dose activity, negative = inhibition, usual class: inhibitors; also: potency is read from the fitted curve at half-maximal effect; nearly all actives have a fitted effect of over 55% in size
Target sequence (A8B2U2 whole entry, looked up): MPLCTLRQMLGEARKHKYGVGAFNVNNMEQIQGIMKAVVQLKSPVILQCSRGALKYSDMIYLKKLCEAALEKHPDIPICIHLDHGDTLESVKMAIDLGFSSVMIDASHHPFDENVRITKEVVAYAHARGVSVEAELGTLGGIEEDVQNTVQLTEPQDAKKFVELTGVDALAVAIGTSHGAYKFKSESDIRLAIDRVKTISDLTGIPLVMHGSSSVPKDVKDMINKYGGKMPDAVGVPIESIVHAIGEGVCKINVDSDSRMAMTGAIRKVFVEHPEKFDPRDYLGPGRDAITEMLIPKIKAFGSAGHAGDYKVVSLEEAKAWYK
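40 nM FBPA preincubated 10 min at RT with compound (up to 57.5 uM final), then substrate plus GAPDH/TPI/NAD/arsenate coupling and diaphorase/resazurin added. Fluorescence read after 20 min at RT, 525/598 nm.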
HCV inh: blocks hepatitis C virus. Potency, µM (top dose mostly 41.8 µM), for inactives: at the top dose activity change, negative = inhibition, hits mostly inhibitors. actives 3.4% (n = 340,000). Huh7.5.1 HCVcc-Cre infection, luciferase reporter, 44 h. AID 651820; also: potency is read from the fitted curve at half-maximal effect
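Reporter virus HCVcc-Cre (~0.5 moi) infects cells exposed to compound; seeding density 1,000 cells/well with 4 h settling beforehand. Luminescence, 15 sec read, taken 44 h post-infection following a 15 min RT substrate incubation.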
Marburg entry inh: blocks Marburg virus binding to or entry into cells; actives 1.8% (n = 300,000); AID 540276; Potency, µM (highest dose often 37.8 µM), without a hit: at the highest dose activity change, negative = inhibition, hits mostly inhibitors; Marburg virus pseudotyped entry inhibition, cell reporter; calls by dose curve; tested in HEK293 cells; also: potency is read from the fitted curve at half-maximal effect
* = called active by the depositor; ? = inconclusive; . = not tested or not shown; [ ] = another dose, or the depositor's remark. The list is not random: actives were taken first. Their share in the collection is about 8.3%. Unless noted, calls follow the shape of the dose curve; as a rule, active = well fitted curve in the direction sought with a large enough effect; inconclusive = small, poorly fitted or top-dose-only effect, or another doubt; inactive = no such curve, though single readings can be large; an effect the other way counts as inactive or inconclusive. % is scaled to controls: 0 for no effect and ±100 for the full control effect.

SMILES | FMDV antiviral | Lassa entry inh | HCMV antiviral | Giardia FBPA inh | HCV inh | Marburg entry inh
CCOc1ccccc1CN(Cc1ccco1)S(=O)(=O)c1ccc(-n2cnnn2)c(OC)c1 | 42% | ? | -74* | -7% | ? | ?
CC(C)(C)c1ccc(/C=C2\Oc3cc(O)ccc3C2=O)cc1 | 1% | ? | -92* | -5% | ? | ?
Cc1cccc(C)c1N=CN1c2ccccc2-n2cccc2C1CCc1ccccc1 (centres undefined) | . | . | 4 | . | . | .
CC(C)C[C@@H]1COc2cccc(NN3CCN(C)CC3)c2S(=O)(=O)N1 | . | -1%[46.1 µM] | . | . | . | .
CCCCN1C2=C(C(=O)CCC2)C(c2ccc(Cl)c(Cl)c2)C2=C1c1ccccc1C2=O (centres undefined) | 5% | 2.3µM* | 6 | -11% | ? | ?
O=C(NCc1cccs1)c1cc(-c2ccccc2)nc2ccccc12 | -3% | -26% | -32 | 0% | ? | ?
Cn1c(-c2cccc(C(F)(F)F)c2)cc2cnc(Nc3cccc(Oc4ccccc4)c3)cc21 | . | . | -11 | . | . | .
CCOc1ccc(OCc2ccc(C(=O)O)o2)cc1 | 8.9µM* | ? | 30 | 3% | 2% | ?
O=C(NCc1ccccc1Cl)c1ccc2c(c1)nnn2C1CCCC1 | 43% | 6%[46.1 µM] | -2 | . | . | .
COc1ccc(Nc2nc(-c3ccccc3)c3cc(Br)ccc3n2)cc1 | 7% | -23%[46.1 µM] | -61* | . | . | .
CN(C)c1ccc(/C=N\NC(=O)c2csnn2)cc1 | -24% | ? | 94 | -5% | -3% | 14µM*
O=C(Nc1cccnc1)c1ccccc1-c1ccccc1 | 8% | . | -60* | 1% | -6% | .
CC[N+](C)(CC)CCOC(=O)[C@@](O)(c1ccccc1)C1CCCCC1 | . | . | . | . | . | 22%
O=C(COc1ccc(F)cc1Cl)Nc1cccc(S(=O)(=O)N2CCCC2)c1 | 26% | . | -2 | . | 10µM* | .
CCC(C)[C@@H](NC(=O)OC(C)(C)C)c1nnc(S(=O)(=O)Cc2cccc(C)c2)o1 (some centres undefined) | 32µM* | ? | 42 | -11% | ? | ?
CCN(CC)C(=O)c1cccnc1 | . | . | -16 | . | . | .
CCCC(=O)N(c1ccc2oc(C)c(C(C)=O)c2c1)S(=O)(=O)c1ccc(CC)cc1 | ? | ? | -93* | . | . | .
Cc1cc(Cl)ccc1C(=O)C1CCCN(C2CCSCC2)C1 (centres undefined) | -3% | ? | ? | 0% | 2% | 10µM*
CCCn1c2c(c(O)c(C(=O)NC)c1=O)CCCC2 | -13% | 6% | -33 | 0% | ? | 0%
COc1ccc(CNC(=O)c2c(F)c(F)c(F)c(F)c2F)cc1 | -3% | 1% | -102* | 13% | ? | -28%
CCCN(CCC)[C@H]1CCc2ccc(O)cc2C1 | . | . | . | . | . | -15%
O=C1CCCC2=C1Sc1ccc(Cl)cc1N2 | -1% | . | -27 | -12% | 11µM* | .
CCc1ccc(-c2cc(C(=O)NN3CCOCC3)c3ccccc3n2)cc1 | 3% | 3% | -2 | 0% | 26% | 1%
C=CCOC(=O)N[C@H](C[N+](=O)[O-])c1ccccc1 | . | ? | . | -2% | . | ?
COc1ccccc1NC(=O)C1=C(C)Nc2nc(SCc3ccccc3)nn2C1c1ccccn1 (centres undefined) | -9% | 13%[46.1 µM] | 1 | . | . | ?
SMILES | FMDV antiviral | Lassa entry inh | HCMV antiviral | Giardia FBPA inh | HCV inh | Marburg entry inh
CCSc1ccc(-c2nn(-c3ccccc3)cc2/C=C(/C#N)C(=O)NCCCOC)cc1 | -6% | -27% | -6 | 4% | 9% | -26%
CCN(CC)CCN(C)C(=O)c1ccc(-c2ccccc2)nc1N(C)C | -2% | . | . | . | . | .
CC[C@H](C)[C@H](NC(=O)[C@H](N)Cc1ccc(O)cc1)C(=O)N[C@@H](CC(N)=O)C(=O)N[C@@H](CC(C)C)C(=O)N[C@H](C(=O)N[C@@H](C(=O)N[C@@H](CCCN=C(N)N)C(=O)N[C@@H](CCC(N)=O)C(=O)N[C@@H](CCCN=C(N)N)C(=O)N[C@H](Cc1ccc(O)cc1)C(N)=O)[C@@H](C)O)[C@@H](C)CC | . | . | . | 7% | . | .
O=C(NCc1cccnc1)c1ccc(COc2ccc3c(c2)CCC3)o1 | 18µM* | ? | 24 | -7% | -19% | 23µM*
O=C(CSc1n[nH]c(-c2ccccc2)n1)N1CCN(c2ccccc2F)CC1 | -10% | 7%[46.1 µM] | -5 | . | . | .
Cc1ccc(-c2nn(-c3ccccc3)cc2/C=C(\C#N)C(=O)NCc2ccccc2)cc1 | -12% | ? | 2 | 0% | 8% | 15%
COCCCNC(=O)c1ccc(Cn2c(=O)c3ccccc3n(Cc3c(C)cc(C)cc3C)c2=O)cc1 | 14% | 6%[46.1 µM] | -3 | . | . | -12%[46.1 µM]
CCn1c(-c2ccccc2F)nc2cc(NC(C)=O)cc(C(=O)N3CCNC(=O)C3CC(=O)OC)c21 (centres undefined) | -14% | . | . | . | . | .
Cn1c(-c2nc(-c3ccccc3)cs2)nc2ccccc21 | . | . | . | 5% | . | .
N#Cc1nccnc1S(=O)(=O)c1cccs1 | ? | 1% | -97* | -25% | -20% | -35%
Cc1ccc(C)c(NC(=O)c2cc(-c3ccccc3)nn2-c2ccccc2)c1 | ? | ? | ? | -3% | 11µM* | 11µM*
Cc1nn(Cc2ccc(Cl)cc2Cl)c(C)c1NC(=O)CCl | 22µM* | ? | ? | -1% | 13µM* | ?
CN1C/C(=C/c2ccncc2)C(=O)/C(=C/c2ccncc2)C1 | -7% | ? | -7 | -10% | 16% | 0%[46.1 µM]
Cn1c(=O)oc2cc(S(=O)(=O)NC(Cc3ccccc3)C(=O)Nc3ccc(F)cc3)ccc21 (centres undefined) | 19% | ? | -24 | . | . | 2%[46.1 µM]
O=C(Cn1c(=O)n(Cc2nc(-c3ccccc3)no2)c(=O)c2cc3c(cc21)OCO3)Nc1cccc(C(F)(F)F)c1 | 0% | 27%[46.1 µM] | -3 | . | . | .
Cc1c(C2=CCN(S(=O)(=O)c3ccc(CC(C)C)cc3)CC2)c2ccccc2n1CC(=O)N1CCCC1 | 0% | -22%[46.1 µM] | 10 | . | . | -20%[46.1 µM]
O=C(c1ccco1)N1CCCC(c2nc(-c3ccc(S(=O)(=O)NCc4ccccc4)cc3)no2)C1 (centres undefined) | ? | ? | -88* | 6% | ? | ?
CCOC(=O)C(NC(=O)c1cccc(Cl)c1)(OCc1ccccc1)C(F)(F)F (centres undefined) | -7% | ? | -62* | 1% | -12% | ?

Source: PubChem (National Center for Advancing Translational Sciences (NCATS))
